Reference: PubChem BioAssay AID720596 (The Scripps Research Institute Molecular Screening Center, 2013)
About 1,600 (0.43%) of roughly 370,000 compounds were called active. Cut-off read from the data, not from the text of the source: active = inhibition above about 24%; inactive = the rest. Many of the other results were omitted from the sample, so actives are more common in it than they were.

biological target: Major prion protein (Homo sapiens) (UniProt P04156); experiment: reduces human prion protein on the cell surface, primary screen, cell-based, TR-FRET (AID 720596); details: cell surface PrPC, TR-FRET read-out; at 13.8 µM; stronger effect = higher value; note: 0% = median of the test wells and 100% = reference compound wells

Compound | inhibition
Cc1cccc(CC(=O)N2CCN=C2SCc2ccc([N+](=O)[O-])cc2)c1 | -5.21% (inactive)
Cc1ccc(C)c2[nH]c(=O)c(CCNC(=O)c3cccs3)cc12 | 1.05% (inactive)
O=C(CC(O)(C(F)(F)F)C(F)(F)F)Nc1ccc(Cl)c(Cl)c1 | 64.7% (active)
Nc1cc2c(cc1Br)-c1ccc(F)cc1C2=O | -0.15% (inactive)
OCC1(CO)CC2(C1)CC(CO)(CO)C2 | 2.39% (inactive)
COc1ccc(OC)c(NC(=O)c2cc(-c3cc(F)ccc3OCC3CCCO3)n[nH]2)c1 (stereo unspecified) | 84.9% (active)
Cn1c(=S)sc2ccc3ccccc3c21 | 51.9% (active)
COc1ccc2c(CC(=O)OCC(=O)Nc3ccccc3[N+](=O)[O-])coc2c1 | -12.7% (inactive)
CC1=CCC2C(=O)N(c3cccc(C(=O)NC(C)c4ccccc4)c3)C(=O)C2C1 (stereo unspecified) | -1.98% (inactive)
CC(=O)N1CCCc2cc(S(=O)(=O)N3CCCC(C(=O)NCc4ccc(Cl)cc4)C3)ccc21 (stereo unspecified) | 29.3% (active)
COc1cccc2sc3cc(NCC[C@@H]4CCCN4C)ccc3c(=O)c12 | 44.1% (active)
O=C(c1ccc(-c2ccccc2)cc1)C1CCCN(C(=O)c2cncs2)C1 (stereo unspecified) | 6.46% (inactive)
N#Cc1c(-c2ccc(F)cc2)cc(C2CC2)nc1SCC(=O)c1cccs1 | 8.6% (inactive)
CC1(C)Cc2ccccc2-c2[nH]c(=S)[nH]c(=O)c21 | 78.3% (active)
CCN(CC(=O)NCc1cccs1)C(=O)/C=C/c1ccc(C)cc1 | -4.17% (inactive)
CC(C)Cn1c(N2CCN(C(=O)/C=C/c3ccccc3)CC2)nc2ccccc21 | -10.9% (inactive)
COC(=O)c1ccc2nc(-c3cccc(Br)c3)c(Cc3ccc(OC)cc3C)n2c1 | -3.29% (inactive)
Cc1ccc(CNC(=O)Nc2nnc([C@H]3C[C@H](O)[C@@H](CO)O3)s2)cc1 | 25.8% (active)
CC(=O)c1ccc(S(=O)(=O)N(C)CCCC(=O)N(C)Cc2ccccc2F)cc1 | 3.84% (inactive)
COc1cc(C)c(Cl)cc1S(=O)(=O)n1ccnc1 | -3.46% (inactive)
COc1ccc(S(=O)(=O)N2CCOCC2)cc1NC(=O)CSc1ncnc2ccccc12 | 47.3% (active)

Compound | inhibition
N#Cc1c(N)nc2c3c(sc(=N)c2c1N)NC(=O)CC3c1ccccc1Cl (stereo unspecified) | 31.5% (active)
CCOc1ccc(C2/C(=C(/O)c3ccc4c(c3)CC(C)O4)C(=O)C(=O)N2CCCn2ccnc2)cc1 (stereo unspecified) | 1.98% (inactive)
Cn1cccc1C1(C(F)(F)F)NCCNC1=O (stereo unspecified) | -0.11% (inactive)
C[C@H]1CN([C@@H](C)CO)C(=O)CCCn2cc(nn2)CO[C@@H]1CN(C)S(=O)(=O)c1cccs1 | 6.24% (inactive)
CC(C)CCN1CCC(C)(NC(=O)c2ccccc2)C1=O (stereo unspecified) | -6.7% (inactive)
CCOc1ccc(C(CC(=O)O)n2cnnn2)cc1OC (stereo unspecified) | -3.65% (inactive)
O=C(c1ccco1)N1CCN(CC(=O)N(C2CCCCC2)C2CCS(=O)(=O)C2)CC1 (stereo unspecified) | 7.46% (inactive)
Cc1nn(-c2ccccc2)c(=O)c2noc(C)c12 | 1.14% (inactive)
COCCNC(=O)C1(C)CCCN(Cc2cccc(F)c2)C1 (stereo unspecified) | 10.6% (inactive)
O=C(NC1CCCC1)C1c2ccccc2OCC(=O)N1CC(F)(F)F (stereo unspecified) | 1.68% (inactive)
CCCCCCCCn1c2c(c(=N)c3c1CCC3)CCCC2 | 34.1% (active)
CCCCn1c(SCc2ncc(-c3ccccc3)o2)nc2cc(S(N)(=O)=O)ccc21 | 2.37% (inactive)
N#Cc1ccc(OCC(=O)Nc2nc(-c3ccccn3)cs2)cc1 | 32.4% (active)
CC(=O)N1c2ccc(S(=O)(=O)N3CCCC(C(=O)NCc4ccc(Cl)cc4)C3)cc2CC1C (stereo unspecified) | 10.5% (inactive)
NC(=O)COc1ccc(NC(=O)c2ccccc2-c2ccccc2)cc1 | 2.41% (inactive)
COc1ccc(-c2cc(C(F)(F)F)nc(S(C)(=O)=O)n2)cc1OC | 43.6% (active)
O=C(Nc1cccn(Cc2c(Cl)cccc2Cl)c1=O)c1ccc(Cl)cc1 | 2.47% (inactive)
CC(C)(C)NC(=O)COc1ccc(CNc2ccc3[nH]c(=O)[nH]c3c2)cc1 | -1.03% (inactive)
CC(C)N(Cc1nc(-c2ccc3c(c2)OCO3)no1)CC1CCC(=O)N1 (stereo unspecified) | 7.11% (inactive)
Nc1nc(NC(=O)/C=C/c2ccc(F)cc2)nn1-c1ccccc1 | -4.74% (inactive)
O=C(CCN1CCCO1)N1CCCC(N2CCN(c3cccc(C(F)(F)F)c3)CC2)C1 (stereo unspecified) | 1.86% (inactive)

Compound | inhibition
C=CCN1C(=O)C2(C(C(=O)OCC)=C(N)Oc3c2c(=O)oc2ccccc32)c2ccccc21 (stereo unspecified) | 8.11% (inactive)
CC(=O)Nc1ccc(S(=O)(=O)NNC(=O)CCc2ccccc2)cc1 | -0.14% (inactive)
O=C(NNC(=O)C(O)c1ccccc1)NC1CCCCC1 (stereo unspecified) | 5.45% (inactive)
O=C1CCCC2=C1C(c1cccs1)CC(=O)N2c1ccc(F)cc1 (stereo unspecified) | 0.75% (inactive)
Cc1[nH]c(C)c(S(=O)(=O)N2CCC(C)CC2)c1C(=O)N1CCCC1 | -7.7% (inactive)
COc1cccc(Cn2cc(COC(=O)Nc3ccc(F)cc3)nn2)c1 | 6.34% (inactive)
CCOC(=O)C1CCN(C(=O)COc2cc(C)c(Br)c(C)c2)CC1 | 0.57% (inactive)
O=C(O)CCc1nc2cc(Cl)ccc2n(Cc2ccccc2)c1=O | -3.72% (inactive)
CN(CCc1ccccc1)C(=O)c1cccc(NC(=O)Cc2ccc([N+](=O)[O-])cc2)c1 | -2.03% (inactive)
O=C(Nc1ccc(N2CCN(C(=O)c3ccccc3)CC2)c(Cl)c1)c1ncn[nH]1 | 11.2% (inactive)
CNC(=O)C1CN(C(=O)c2cccc(S(=O)(=O)N3CCc4ccccc43)c2)c2ccccc2O1 (stereo unspecified) | 4.01% (inactive)
CC(C)CC(N=C1NC(C)(C)Cc2ccccc21)C(=O)O (stereo unspecified) | -0.6% (inactive)
CCCN(CCC)S(=O)(=O)c1ccc(C(=O)N2CC3CCC(CC3)C2)cc1 | 0.5% (inactive)
COc1ccc(C)cc1NC(=O)CSc1nnc2ccc(-c3ccccn3)nn12 | -1.48% (inactive)
CN1/C(=C\C=C2\N=C(c3ccc(F)cc3)OC2=O)C(C)(C)c2ccccc21 | 9.17% (inactive)
CCCOc1ccc(C2C(C(=O)c3ccc(C)o3)=C(O)C(=O)N2CCCn2ccnc2)cc1 (stereo unspecified) | 39.3% (active)
O=C(Nc1ccccc1)N1CCN(Cc2nc3ccccc3c(=O)[nH]2)CC1 | -8.21% (inactive)
CCOC(=O)C1CCN(C(=O)C2CCCN(S(=O)(=O)c3ccc(OC)c(Cl)c3)C2)CC1 (stereo unspecified) | -3.34% (inactive)
CCOC(=O)[C@]12CCCC=C1N(Cc1ccc(OC)cc1)C(=O)[C@@H]2CC(=O)NCc1cccs1 | 6.08% (inactive)
